This is a sample that favours compounds with a hit; in the whole collection about 2.8% have one here.
PP1 inh – counter-screen for PP5 inhibitors: inhibitors of human PP1-alpha | P62136 | purified PP1alpha, OMFP fluorescence | inhibition, % at 6.7 µM | actives 0.9% (n = 320,000) | AID 2235;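 active means inhibition above the mean inhibition of all tested compounds plus 3 SD, computed separately for each screening campaign, cut at about 15% in these data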
Target sequence (P62136 whole entry, looked up): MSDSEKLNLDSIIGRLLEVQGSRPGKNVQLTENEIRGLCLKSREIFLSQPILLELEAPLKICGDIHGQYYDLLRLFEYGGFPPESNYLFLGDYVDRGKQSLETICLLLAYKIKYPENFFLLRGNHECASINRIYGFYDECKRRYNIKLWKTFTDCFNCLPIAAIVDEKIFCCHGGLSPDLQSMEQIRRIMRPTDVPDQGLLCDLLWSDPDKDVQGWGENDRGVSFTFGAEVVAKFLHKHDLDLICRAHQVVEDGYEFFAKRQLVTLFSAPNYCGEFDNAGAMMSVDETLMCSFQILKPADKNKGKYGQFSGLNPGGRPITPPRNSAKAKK
Granule exo inh – blocks lytic granule exocytosis; AID 651702; TALL-104 LAMP-1 surface exposure, flow cytometry; cells stimulated with thapsigargin and PMA; inhibition, % at 10 µM; actives 0.66% (n = 360,000);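 active means inhibition above about 55%, limit read from the data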
SKKanGAS inh – inhibitors of SKKanGAS S. pyogenes growth in kanamycin (SK-promoter or general growth effect); inhibition, % at 7.5 µM; BacTiter-Glo, 6 h; actives 1.3% (n = 300,000); AID 1662;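 active means mean replicate score, as percent of positive control median, at least 50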;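 further: strain carries kanamycin resistance gene driven by streptokinase promoter and grows in 40 µg/ml kanamycin; loss of luminescence reflects streptokinase promoter inhibition or plain growth inhibition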
PP5 inh – inhibitors of human protein phosphatase 5 (PP5); inhibition, % at 6.7 µM; purified PP5c, OMFP substrate fluorescence; AID 1987; actives 0.18% (n = 320,000);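 active means inhibition above the campaign's mean inhibition across all tested compounds plus 3 SD, cut at about 9.5% in these data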
IDE inh – inhibits human insulin-degrading enzyme in HEK cells. P14735. FAbetaB cleavage, fluorescence polarization. inhibition, % at 5.59 µM. actives 0.41% (n = 320,000);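 active means percent inhibition above the average of all tested compounds plus 3 SD, set per screening campaign, cut at about 16% in these data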;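 further: IDE supplied by intact live HEK cells; FP after avidin binding of uncleaved biotin substrate so inhibition keeps polarization high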
IDE cell activ – activators of human insulin-degrading enzyme in cells; HEK cells, FAbeta-B cleavage, fluorescence polarization; 0% vehicle, 100% cell-free pure enzyme wells; activation, % at 5.96 µM; actives 0.073% (n = 340,000); AID 493087;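 active means activation above the mean of all tested compounds plus 3 SD, set per screening campaign, cut at about 17% in these data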
Hits are given with their value.

How did CCOC(=O)C1CCCN(C(=O)c2ccc3c(c2)N(C)C(=O)/C(=C/c2ccccc2Cl)S3)C1 (centres undefined) do in these assays?
PP1 inh: inactive; Granule exo inh: inactive; SKKanGAS inh: 105; PP5 inh: inactive; IDE inh: inactive; IDE cell activ: inactive

Results for COc1ccccc1C(NC(C)=O)c1cc(Cl)c2cccnc2c1O (centres undefined) ?
PP1 inh: inactive; Granule exo inh: inactive; SKKanGAS inh: 100; PP5 inh: inactive; IDE inh: inactive; IDE cell activ: inactive

How did O=c1[nH]n2c(=O)c3c([nH]c2c1N=Nc1cccc(Cl)c1)CCC3 do in these assays?
PP1 inh: 17; Granule exo inh: inactive; SKKanGAS inh: inactive; PP5 inh: inactive; IDE inh: inactive; IDE cell activ: inactive

How did [O-][n+]1c(/C=C/c2ccccc2)ccc2ccccc21 do in these assays?
Granule exo inh: 86.9; SKKanGAS inh: inactive; IDE cell activ: inactive

What do the screens show for `C/C(=N/NC(=O)c1ccc2c(c1)OCO2)c1ccc(Br)s1`?
PP1 inh: inactive; Granule exo inh: inactive; SKKanGAS inh: inactive; PP5 inh: inactive; IDE inh: inactive; IDE cell activ: inactive

How did Cc1ccc(OCC(=O)NNC(=S)NC(=O)C2CC2)c(C)c1 do in these assays?
Granule exo inh: inactive; IDE cell activ: inactive

How did CCOC(=O)c1c(-c2ccc(C)o2)csc1NC(=O)CSc1nnc(C)s1 do in these assays?
PP1 inh: inactive; Granule exo inh: 96; SKKanGAS inh: inactive; PP5 inh: inactive; IDE inh: inactive; IDE cell activ: inactive

What do the screens show for `Fc1ccc2[nH]c3c(N4CCN(C5CCCCC5)CC4)ncnc3c2c1`?
PP1 inh: inactive; SKKanGAS inh: inactive; PP5 inh: inactive; IDE inh: 20

What do the screens show for `CCN(CC)C(=O)CSc1nc(-c2cccs2)cc(-c2cccs2)c1C#N`?
PP1 inh: 16; Granule exo inh: inactive; SKKanGAS inh: inactive; PP5 inh: inactive; IDE inh: inactive; IDE cell activ: inactive

Results for CCNC(=O)c1c(NC(=O)c2cc(-c3cc(C)ccc3O)n[nH]2)sc2c1CCCC2 ?
PP1 inh: inactive; Granule exo inh: inactive; SKKanGAS inh: 82.3; PP5 inh: inactive; IDE inh: inactive; IDE cell activ: inactive

Results for CCN(CC)CC(O)COC(c1ccccc1)c1ccccc1 (centres undefined) ?
PP1 inh: inactive; Granule exo inh: inactive; SKKanGAS inh: inactive; PP5 inh: inactive; IDE inh: inactive; IDE cell activ: inactive

What do the screens show for `CC1(C)CC(=O)C(C(c2cc([N+](=O)[O-])ccc2Cl)C2C(=O)CC(C)(C)CC2=O)C(=O)C1`?
PP1 inh: inactive; Granule exo inh: inactive; SKKanGAS inh: inactive; PP5 inh: inactive; IDE inh: inactive

How did CCOc1ccc(C2C(C#N)=C(N)SC(N)=C2C#N)cc1OC do in these assays?
PP1 inh: inactive; SKKanGAS inh: inactive; PP5 inh: inactive; IDE inh: 20

Results for CC(C)CN(Cc1cc(=O)oc2cc3c(cc12)CCCC3)CC(C)C ?
PP1 inh: inactive; Granule exo inh: inactive; SKKanGAS inh: 54; PP5 inh: inactive; IDE inh: inactive; IDE cell activ: inactive

Results for O=C(c1cc2sccc2n1Cc1ccccc1)N1CCN(c2nc3ccccc3s2)CC1 ?
PP1 inh: 15; Granule exo inh: inactive; SKKanGAS inh: inactive; PP5 inh: inactive; IDE inh: inactive; IDE cell activ: inactive

Results for CCN(CC)CCN(C(=O)c1ccc(S(=O)(=O)N(C)C2CCCCC2)cc1)c1nc2c(C)cccc2s1 ?
PP1 inh: inactive; Granule exo inh: inactive; SKKanGAS inh: inactive; PP5 inh: inactive; IDE inh: inactive; IDE cell activ: inactive

What do the screens show for `Fc1ccc(-c2n[nH]c(=S)c3ccccc23)cc1`?
PP1 inh: inactive; Granule exo inh: inactive; SKKanGAS inh: inactive; PP5 inh: inactive; IDE inh: inactive; IDE cell activ: inactive

Results for CC(=O)Nc1ccc(NC(=O)COc2ccc(-c3ccc(C#N)cc3)cc2)cc1 ?
PP1 inh: 17; Granule exo inh: inactive; SKKanGAS inh: inactive; PP5 inh: inactive; IDE inh: inactive; IDE cell activ: inactive

Results for Cn1cc([C@]2(O)C(=O)Nc3ccc(OC(F)(F)F)cc32)c2ccccc21 ?
Granule exo inh: inactive

What do the screens show for `Cc1cc(C(=O)OCC(=O)Nc2ccccc2C(F)(F)F)on1`?
Granule exo inh: inactive; IDE inh: inactive; IDE cell activ: inactive

How did Cc1nc(SCc2cccc(F)c2)c2oc3ccccc3c2n1 do in these assays?
PP1 inh: inactive; Granule exo inh: inactive; SKKanGAS inh: 55; PP5 inh: inactive; IDE inh: inactive; IDE cell activ: inactive

What do the screens show for `CCn1c(C)nc2cc(C(=O)NNC(=S)NC(=O)c3ccc(OC)cc3)ccc21`?
PP1 inh: inactive; Granule exo inh: inactive; SKKanGAS inh: 59; PP5 inh: inactive; IDE inh: inactive; IDE cell activ: inactive

How did O=C(O)c1ccc2c3c(ncnc13)-c1ccccc1C2=O do in these assays?
PP1 inh: inactive; SKKanGAS inh: 59; PP5 inh: inactive; IDE inh: inactive

How did COc1cccc2[nH]c3c(N4CCc5ccccc5C4)ncnc3c12 do in these assays?
PP1 inh: inactive; SKKanGAS inh: inactive; PP5 inh: inactive; IDE inh: inactive

How did COc1cc(CN2CCN(c3ccccc3C)CC2)cc([N+](=O)[O-])c1O do in these assays?
PP1 inh: inactive; Granule exo inh: inactive; SKKanGAS inh: inactive; PP5 inh: inactive; IDE inh: inactive; IDE cell activ: inactive

What do the screens show for `CCCCSc1ncnc2c1ncn2C1CCCCO1` (centres undefined)?
Granule exo inh: inactive; IDE cell activ: inactive

How did COc1ccc(S(=O)(=O)N2CCCC2C(=O)Nc2ccc(C)cc2)cc1 (centres undefined) do in these assays?
PP1 inh: inactive; Granule exo inh: inactive; SKKanGAS inh: inactive; PP5 inh: inactive; IDE inh: inactive; IDE cell activ: inactive

Results for O=C(COC(=O)Cc1cn2ccsc2n1)Nc1nc2ccccc2s1 ?
PP1 inh: inactive; Granule exo inh: inactive; SKKanGAS inh: 80; PP5 inh: inactive; IDE inh: inactive; IDE cell activ: inactive

Results for Cc1ccc(S(=O)(=O)N(C)C)cc1NC(=O)COC(=O)c1ccc2c(=O)n3c(nc2c1)CCC3 ?
PP1 inh: inactive; Granule exo inh: inactive; SKKanGAS inh: inactive; PP5 inh: inactive; IDE inh: inactive; IDE cell activ: inactive

Results for O=C(O)c1ccc(NC2=C(Cl)C(=O)c3ccccc3C2=O)cc1 ?
PP1 inh: inactive; Granule exo inh: 70; SKKanGAS inh: inactive; PP5 inh: inactive; IDE inh: inactive; IDE cell activ: inactive

What do the screens show for `CC(C)C[C@H]1CN(CCCC[C@H]2CNC(=O)C(=O)N2CC2CCCCC2)C(=O)C(=O)N1CCc1ccccc1`?
Granule exo inh: inactive
